Assay results as given in article PMC4336329 (PLoS ONE, 2015).
Screen size: about 310,000 compounds; about 14,000 (4.5%) showed an effect of 50% or more. The effect is printed as a negative number. The sample as a whole holds a higher share of strong results than the screen did.

target: human ether-à-go-go-related gene (hERG) potassium channel (human, UniProt Q12809); experiment: primary screen, population patch clamp on CHO cells stably expressing hERG; higher = less effect of the substance
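Further: peak tail current of the secondary pulse compared with the same well before compound.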

Chain of human ether-à-go-go-related gene (hERG) potassium channel (Q12809 whole entry, looked up): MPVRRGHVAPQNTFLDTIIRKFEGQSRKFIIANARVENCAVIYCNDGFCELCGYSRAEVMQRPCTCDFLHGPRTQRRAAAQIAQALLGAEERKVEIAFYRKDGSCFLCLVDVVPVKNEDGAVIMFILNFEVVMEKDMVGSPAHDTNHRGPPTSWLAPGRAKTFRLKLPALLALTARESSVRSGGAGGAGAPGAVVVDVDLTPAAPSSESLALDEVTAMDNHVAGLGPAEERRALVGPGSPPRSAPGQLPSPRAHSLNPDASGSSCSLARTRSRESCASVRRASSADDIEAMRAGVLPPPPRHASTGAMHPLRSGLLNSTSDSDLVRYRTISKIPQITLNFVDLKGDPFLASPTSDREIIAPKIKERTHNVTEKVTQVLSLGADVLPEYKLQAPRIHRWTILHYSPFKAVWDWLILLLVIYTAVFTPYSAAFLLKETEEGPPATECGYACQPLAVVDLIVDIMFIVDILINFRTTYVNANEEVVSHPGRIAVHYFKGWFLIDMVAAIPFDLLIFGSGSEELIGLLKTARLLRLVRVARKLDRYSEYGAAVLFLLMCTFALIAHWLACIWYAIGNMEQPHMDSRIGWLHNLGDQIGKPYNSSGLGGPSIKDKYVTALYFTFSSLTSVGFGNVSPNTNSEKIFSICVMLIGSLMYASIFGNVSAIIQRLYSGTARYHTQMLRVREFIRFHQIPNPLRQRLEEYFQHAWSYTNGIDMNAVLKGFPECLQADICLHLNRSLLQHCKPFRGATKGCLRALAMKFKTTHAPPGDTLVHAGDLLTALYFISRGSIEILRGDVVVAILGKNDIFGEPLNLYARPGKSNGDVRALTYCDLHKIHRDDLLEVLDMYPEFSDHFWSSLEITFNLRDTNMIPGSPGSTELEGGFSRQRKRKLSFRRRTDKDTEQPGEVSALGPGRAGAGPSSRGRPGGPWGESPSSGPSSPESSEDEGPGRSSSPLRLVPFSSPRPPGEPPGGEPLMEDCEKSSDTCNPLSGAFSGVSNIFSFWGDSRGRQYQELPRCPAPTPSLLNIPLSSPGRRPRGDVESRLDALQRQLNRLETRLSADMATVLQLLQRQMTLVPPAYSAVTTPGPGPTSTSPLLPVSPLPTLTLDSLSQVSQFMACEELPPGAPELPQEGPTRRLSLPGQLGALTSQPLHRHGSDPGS

Compound | hERG current change (%, negative = inhibition) at 10uM [%]
O=C(Cc1ccccc1)Nc1cccc(S(=O)(=O)N2CCCCCC2)c1 | -49.1
Cc1cccc(OCC(=O)N2CCN(Cc3ccc4c(c3)OCO4)CC2)c1.O=C(O)C(=O)O | -16.7
COCCN(Cc1cc2cc(C)ccc2[nH]c1=O)S(=O)(=O)c1ccc(Cl)cc1 | 16.4
O=C(Cc1ccccc1)N1CCC(C(=O)N2CCN(c3ccc(F)cc3)CC2)CC1 | -56.6
C/C(=N\NC(=O)c1nc2ccccn2c1C)c1ccco1 | -1.34
COC(=O)c1ccc(-n2nnnc2SCC(=O)Nc2cc(OC)ccc2OC)cc1 | 2.37
CCc1ccc2[nH]c(=O)c(CN(CCN(CC)CC)C(=O)NC3CCCCC3)cc2c1 | -66.6
O=C(Cn1nnc(-c2ccccc2)n1)N1CCN(S(=O)(=O)c2ccc(Cl)cc2)CC1 | 3.96
COc1ccc(S(=O)(=O)N2CCOCC2)cc1C(=O)NCc1ccccc1CN1CCCC1 | -20.6
COc1cccc(NC(=O)CCS(=O)(=O)c2cccs2)c1 | 14
CC(NC(=O)c1cccc(S(=O)(=O)N2CCc3ccccc32)c1)c1ccco1 (stereo not shown) | -48
Cc1ccc(-c2ccc(=O)n(CC(=O)NCCN(CC(C)C)CC(C)C)n2)cc1 | -16.3
O=C(N/N=C\c1ccc(CNS(=O)(=O)c2ccccc2)o1)C(=O)Nc1ccc(F)cc1 | -22.3
CCOc1ccc(CCNC(=O)COC(=O)/C=C/c2ccc(OC(F)F)c(OC)c2)cc1OCC | -15.2
Cc1ccc(/C=C2/SC(=S)N(CCCC(=O)Nc3cc([N+](=O)[O-])ccc3O)C2=O)cc1 | 13.1
CCOC(=O)C1CCCN(C(=O)c2ccc3c(c2)NC(=O)C(N2CCOCC2)S3)C1 (stereo not shown) | 19.7
Cn1c(SCc2ccccc2)nnc1-c1ccc2nonc2c1 | -9.18
COc1ccc(C(=O)c2cnc[nH]2)cc1OC | 10.9
Cn1nc(C(F)(F)F)c(-c2ccc(F)cc2)c1NC(=O)c1ccco1 | -32.8
Clc1ccc2c(c1)C(c1ccccc1Cl)=NCc1nnc(N3CCN(CCSc4ccccc4)CC3)n1-2.O.O=C(O)/C=C/C(=O)O | -66.5
COc1ccc(-n2nnc3c(SCC(=O)Nc4ccccc4F)ncnc32)cc1 | 18.9
COc1ccc(NC(=O)[C@H](Cc2c[nH]c3ccccc23)NC(=O)[C@@H]2Cc3ccccc3CN2)cc1 | -36.8

Compound | hERG current change (%, negative = inhibition) at 10uM [%]
O=S(=O)(c1cccs1)N1CCC(Cc2ccccc2)CC1 | 6.58
CC(=O)N1CCC2(CC1)CC(=O)c1cc(OCC(=O)N3CCC4(CC3)OCCO4)ccc1O2 | 18.5
NC(=O)CC(NC(=O)c1cccc(Br)c1)c1ccc(NC2CCN(Cc3ccccc3)CC2)c([N+](=O)[O-])c1 (stereo not shown) | 6.8
Cn1cnc([N+](=O)[O-])c1Sc1ccc(Br)cc1 | -20
Cc1ccc(-n2cc(CN(C)Cc3ncc[nH]3)c(-c3cccc(C)c3)n2)cc1 | -34.8
CCC(C)(C)C1CCc2c(sc(NC(=O)c3ccoc3C)c2C(N)=O)C1 (stereo not shown) | 17.8
O=C(Cc1ccc(Cl)cc1)Nc1cccc(S(=O)(=O)Nc2ccccc2F)c1 | 11.9
O=C(COc1ccc(S(=O)(=O)NC2CCCCC2)cc1)NC1CCCCC1 | -54.1
CCOc1ccccc1N1CCN(Cc2cn[nH]c2-c2ccc(F)cc2)CC1 | -72.3
Cc1nnc2ccc(N3CCN(c4ccccn4)CC3)nn12 | -57
S=C(c1c[nH]c2ccccc12)N1CCCC1 | 9.74
Cc1sc2nc(CN3CCCC3)nc(N3CCN(S(=O)(=O)c4cccs4)CC3)c2c1C | -70.7
NC(=O)c1ccccc1NC(=O)CN1CCOCC1 | 7.22
Cc1nnc(SCc2ccc(Cl)cc2)n1CC1CCCO1 (stereo not shown) | -3.26
COC(=O)[C@H]1Cc2c([nH]c3ccccc23)[C@H](c2ccccc2)N1 | 5.76
FC(F)(F)COc1nc(N/N=C/c2cccnc2)nc(N2CCCCC2c2ccccn2)n1 (stereo not shown) | -60.8
O=C(COc1ccc2c(c1)C(=O)CC1(CCCCC1)O2)NCc1ccccn1 | -33.9
Cc1cccc(NC(=O)CN2CCN(CC(=O)Nc3cccc(C)c3)CC2)c1 | -63.7
Nc1nc(Nc2cccc(F)c2)nc(N2CCOCC2)c1[N+](=O)[O-] | -26.7
CCOC(=O)c1oc2ccccc2c1NC(=O)c1ccccc1OC | 16.6
CC1CC(C)CN(CCCNC(=O)c2ccc(CS(=O)(=O)Cc3cccc(Cl)c3)o2)C1 (stereo not shown) | -69.1
